From PubChem BioAssay
Most compounds without a hit are left out; they make up all but 3.1% or so of the library.
Anthrax LF prot: inhibitors of Bacillus anthracis lethal factor protease; P15917; multiplex microsphere protease cleavage assay, LF; inhibition, % at 10 µM; 0.12% of 360,000 active; AID 588501
Target sequence (P15917 whole entry, looked up): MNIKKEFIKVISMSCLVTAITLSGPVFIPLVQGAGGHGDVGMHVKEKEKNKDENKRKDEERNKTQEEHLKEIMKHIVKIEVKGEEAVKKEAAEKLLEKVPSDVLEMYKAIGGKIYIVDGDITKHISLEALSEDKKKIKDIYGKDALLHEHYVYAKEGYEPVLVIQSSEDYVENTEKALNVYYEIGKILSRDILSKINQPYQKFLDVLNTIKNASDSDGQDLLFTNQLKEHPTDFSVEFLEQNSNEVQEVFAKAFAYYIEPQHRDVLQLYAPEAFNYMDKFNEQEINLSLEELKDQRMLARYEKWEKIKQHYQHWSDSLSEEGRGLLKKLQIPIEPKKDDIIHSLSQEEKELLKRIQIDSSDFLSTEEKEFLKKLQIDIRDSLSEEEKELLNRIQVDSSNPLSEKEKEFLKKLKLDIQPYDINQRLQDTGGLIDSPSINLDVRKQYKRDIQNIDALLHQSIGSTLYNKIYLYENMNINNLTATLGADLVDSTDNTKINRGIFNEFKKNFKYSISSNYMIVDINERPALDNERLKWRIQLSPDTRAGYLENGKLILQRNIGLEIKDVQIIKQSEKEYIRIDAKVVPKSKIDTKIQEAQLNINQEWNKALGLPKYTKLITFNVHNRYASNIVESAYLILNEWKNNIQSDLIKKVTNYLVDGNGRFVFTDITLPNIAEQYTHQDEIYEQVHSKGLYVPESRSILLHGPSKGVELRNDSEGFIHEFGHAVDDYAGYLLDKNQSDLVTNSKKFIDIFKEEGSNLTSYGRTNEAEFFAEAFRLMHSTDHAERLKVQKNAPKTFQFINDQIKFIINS
Bead autofluor: flagged as autofluorescent in microsphere protease counterscreen | 3.1% of 360,000 active | AID 624483 | fluorescence intensity (concentration not given with the values) | compound autofluorescence counterscreen, microsphere flow cytometry; stronger effect = higher value; in the data active means fluorescence intensity above about 16000; inconclusive means no clear call, values can overlap the other calls
PriA SSB inh: blocks PriA binding to SSB C-terminal tail | inhibition, % at 33 µM | AlphaScreen SSBct-PriA binding, biotinylated peptide | 0.6% of 430,000 active; in the data active means inhibition mostly above about 37%, no sharp cut-off; inactive means mostly below about 20%
BoNT F protease: inhibitors of Botulinum neurotoxin F light chain protease | Multiplex microsphere protease cleavage assay, flow cytometry | inhibition, % at 10 µM | 0.22% of 360,000 active; in the data active means inhibition above about 35%, passing the limit was not always enough; inconclusive means no clear call, values can overlap the other calls
BoNT-A LC inh2: BoNT A light chain protease inhibition. multiplex microsphere protease substrate cleavage, flow cytometry. inhibition, % at 10 µM. 0.17% of 360,000 active
Each line names hits and unclear results; the compound was inactive in the other large screens; ! = not confirmed by another sample. Unless noted, no stated cut-off is given here; in the data, active means inhibition above about 30%; inconclusive means no clear call, values can overlap the other calls; inactive means below that.

O/C(=C\c1nc2ccccc2nc1/C=C(\O)c1ccccc1)c1ccccc1	Anthrax LF prot 30, BoNT-A LC inh2 67
Cc1cn(C(=O)c2ccccc2)c(=S)n1-c1ccc(Cl)cc1	Bead autofluor 17230
O=C(CSc1nc2ccccc2[nH]1)N1CCCCC1	Bead autofluor 21788
COc1cnc(-c2ccccn2)nc1Oc1ccccc1Cl	none
CC(C)=C1SC(=S)N(CC(=O)Nc2ccc(O)cc2)C1=O	none (no result: Anthrax LF prot, Bead autofluor, BoNT F protease, BoNT-A LC inh2)
Cc1ncoc1C(=O)Nc1cccc(Cl)c1	Bead autofluor 16565
O=C(Cc1c(F)cccc1Cl)NC[C@@H](O)Cc1ccccc1	none (no result: Anthrax LF prot, Bead autofluor, BoNT F protease, BoNT-A LC inh2)
Cc1ccc(-c2nnc(SCC(=O)NNC(=O)COc3cccc(C)c3)n2C)cc1	Bead autofluor 22497
COc1ccc(/C=C/C(=O)C2CC2)cc1COc1cccc(C)c1C	Anthrax LF prot 30.7
COc1ccc(C(CC(=O)O)NC(=O)c2cccs2)cc1 (configuration not stated)	Bead autofluor 16500
O=C(CSc1ncnc2sc3c(c12)CCCC3)c1ccc2c(c1)OCO2	none (no result: Anthrax LF prot, Bead autofluor, BoNT F protease, BoNT-A LC inh2)
CC(NC(=O)CNC(=O)c1cccc(Cl)c1)c1ccccc1 (configuration not stated)	PriA SSB inh 66.3
Cc1ccc(C(=O)N/C(=C/c2ccco2)C(=O)NCCCn2ccnc2)cc1	none
COc1ccc(-n2nnnc2CNS(=O)(=O)c2ccc3c(c2)OCCO3)cc1	none (no result: Anthrax LF prot, Bead autofluor, BoNT F protease, BoNT-A LC inh2)
O=C(c1ccc(Br)cc1)N1CCCC(c2nc(-c3cccs3)no2)C1 (configuration not stated)	none
O=C(NCCN1CCN(C(=O)c2cccs2)CC1)c1cccs1	Bead autofluor 22034
COc1ccc(C(=O)c2cnc(C(C)C)n2C)cc1	none
O=C(CC(CC(=O)c1ccccc1)c1ccccc1)c1ccccc1	none
O=C(Nc1ccc2c(c1)OCO2)c1ccc(Cl)s1	Bead autofluor 16810
Cc1ccc(-n2c(N)c(S(=O)(=O)c3ccccc3)c3nc4ccccc4nc32)cc1	none
CCN(C(N)=Nc1nc(C)cc(C)n1)c1ccccc1	none (no result: Anthrax LF prot, Bead autofluor, BoNT F protease, BoNT-A LC inh2)
CC(C)Cc1ccc(S(=O)(=O)Cc2ccc(-c3nc(-c4ccc5c(c4)OCO5)no3)o2)cc1	none (no result: Anthrax LF prot, Bead autofluor, BoNT F protease, BoNT-A LC inh2)
O=C(COc1ccccc1F)Nc1cccc(N2CCCS2(=O)=O)c1	none (no result: Anthrax LF prot, Bead autofluor, BoNT F protease, BoNT-A LC inh2)
Cc1nc(NC(=O)/C=C/c2ccccc2)sc1C(=O)Nc1ccc(Cl)cc1	Bead autofluor 23690
CCCn1c(SCC(=O)N2CCc3ccccc3C2)nc2c1c(=O)n(C)c(=O)n2C	Bead autofluor 23593
COc1ccccc1CNC(=O)c1ccc(S(=O)(=O)N2CCCC2)cc1	Bead autofluor 24898
COc1ccccc1N1CCN(Cc2ccc(OC)c(OC)c2OC)CC1	Bead autofluor inconclusive
CCOc1ccc(C(=O)NC2CCN(S(=O)(=O)c3ccccc3)CC2)cc1	BoNT F protease 38
Cc1ccc(C(=O)NN2CCOCC2)cc1	Bead autofluor 19445, BoNT-A LC inh2 inconclusive
CNC(=O)N(C1=NCC(C)S1)c1ccc(F)cc1F (configuration not stated)	Bead autofluor 23465, BoNT-A LC inh2 inconclusive
COc1ccc(-c2cc(=O)oc3c(C)c(OC(C)C(=O)N4C[C@H]5C[C@H](C4)c4cccc(=O)n4C5)ccc23)cc1 (some centres not stated)	none (no result: Anthrax LF prot, Bead autofluor, BoNT F protease, BoNT-A LC inh2)
COc1ccc2cc(C(=O)NCc3ccco3)c(=Nc3ccc(C(=O)O)cc3)oc2c1	none
Cc1ccc2c(c1)sc1nc(=O)n(-c3ccc(Cl)cc3)c(=O)n12	Bead autofluor 19455
Cc1ccc(C(CNC(=O)c2ccccc2Br)N2CCN(C)CC2)cc1 (configuration not stated)	none (no result: Anthrax LF prot, Bead autofluor, BoNT F protease, BoNT-A LC inh2)
COC(=O)COC(=O)CC(CC(N)=O)c1ccccc1 (configuration not stated)	Bead autofluor 22984
Cc1cccc(OCC(=O)Nc2ccccc2N2CCN(C)CC2)c1	none
COc1ccccc1-c1nnc(NC(=O)C2CC(=O)N(c3ccc(F)cc3)C2)o1 (configuration not stated)	none (no result: Anthrax LF prot, Bead autofluor, BoNT F protease, BoNT-A LC inh2)
O=C(NC1CCN(C(=O)NCc2ccccc2)CC1)c1ccc(F)cc1	none
COc1ccc(NS(=O)(=O)c2ccc3c(c2)OCCO3)cc1OC	none
O=C(NCCN1CCOCC1)C1CCC(=O)N1Cc1ccc(F)cc1 (configuration not stated)	Bead autofluor 24197
O=C(O)c1cccc(COc2ccccc2Cl)c1	Bead autofluor 22141
COc1ccc(NC(=O)CSc2nnc(Cc3cccn3C)n2CCc2ccccc2)c(OC)c1	none
CC1CCCC(C)N1CCNC(=O)Nc1ccc(Cl)cc1 (configuration not stated)	Bead autofluor 22625
O=C1Nc2cc(Cl)ccc2C1(N1CCNCC1)C(F)(F)F (configuration not stated)	Bead autofluor 18877
O=C(CCS(=O)(=O)c1ccc(Br)s1)NC1CCCC1	none
CCc1ccc(C(=O)COc2ccc(NC(C)=O)cc2)cc1	Bead autofluor 24015
O=C(Nc1ccc(C(=O)N2CCCC2)cc1)c1ccccc1F	Bead autofluor 16849
CCCCC(=O)Nc1ncc(Br)s1	Bead autofluor 21554
COc1ccc(N=c2oc3cc(O)ccc3cc2C(=O)NCC2CCCO2)c(OC)c1 (configuration not stated)	Anthrax LF prot inconclusive, Bead autofluor inconclusive
CCOc1c(Br)cc(CNc2ncn[nH]2)cc1OC	none
CC1(C)CO/C(=C\C(=O)C23CC4CC(CC(C4)C2)C3)N1C(=O)C12CC3CC(CC(C3)C1)C2	none (no result: Anthrax LF prot, Bead autofluor, BoNT F protease, BoNT-A LC inh2)
O=C(CN1C(=O)CCSc2ccccc21)Nc1ccccc1	none
CNc1c([N+](=O)[O-])cnn1-c1ccc(C)cc1	Bead autofluor 23938
N#CC1=C(SCC(=O)NC2CC2)NC(=O)C(C#N)C12CCCCC2 (configuration not stated)	Bead autofluor 20178
COc1ccc(NC(=O)Cn2nc(C(F)(F)F)c3c2CCCC3)c(OC)c1	Bead autofluor 21156, BoNT-A LC inh2 inconclusive
C/[N+]([O-])=C/c1ccnc2c1ccc1cccnc12	PriA SSB inh 148 (no result: Anthrax LF prot, Bead autofluor, BoNT F protease, BoNT-A LC inh2)
O=[N+]([O-])c1cc(-n2cnnn2)ccc1N1CCC(Cc2ccccc2)CC1	Bead autofluor 16952
Cc1nnc(NC(=O)Cc2cc(=O)[nH]c(SCc3cccc(Cl)c3)n2)s1	none (no result: Anthrax LF prot, Bead autofluor, BoNT F protease, BoNT-A LC inh2)
CCOC(=O)C1CCN(Cc2cnc(Oc3ccc(N)cc3)s2)CC1	Bead autofluor 21292
CCOc1ccc(N2C(=O)CC(N3CCN(c4ccc(Cl)cc4)CC3)C2=O)cc1 (configuration not stated)	none
CN1CCN(CCCN2c3ccccc3Sc3ccc(Cl)cc32)CC1	none
OCCN1CCN(Cc2ccc(O)c3ncccc23)CC1	PriA SSB inh 115.0 (no result: Anthrax LF prot, Bead autofluor, BoNT F protease, BoNT-A LC inh2)
Nc1cccc(Oc2c(F)c(F)c(Oc3cccc(N)c3)c(F)c2F)c1	Anthrax LF prot inconclusive, BoNT F protease 38.4
Cc1cc(C)n(C2CC(=O)N(c3ccc(Cl)c(Cl)c3)C2=O)n1 (configuration not stated)	Anthrax LF prot inconclusive
CC1(C(=O)NC2CCCCCCC2)CC1(Cl)Cl (configuration not stated)	Bead autofluor 17224
C=CCN=c1scc(-c2ccccc2)n1N=Cc1ccccn1	PriA SSB inh 46 (no result: Anthrax LF prot, Bead autofluor, BoNT F protease, BoNT-A LC inh2)
FC(F)(F)c1nc2ncc(Cl)cc2[nH]1	Bead autofluor 20866
O=S(=O)(c1ccc(Cl)cc1)N1CCCC(c2nc(-c3ccc(F)cc3)no2)C1 (configuration not stated)	none
